Screens from PubChem BioAssay.
VLA-4 inh: inhibition in human VLA-4 binding assay, primary screen, VLA-4 allosteric modulator project, MLPCN library, flow cytometry, VLA-4 expressing cells; Integrin alpha-4 (Homo sapiens), P13612; ligand binding flow cytometry; inhibition, % (about 7 µM as worked out from the volumes in the protocol); hit rate 0.2% among 330,000; AID 2557, 2010; in the data active = inhibition above about 50%
ABCB6 inh 2: ABCB6 transporter inhibitors, primary screen, K562-ABCB6 cells, flow cytometry, MLPCN library. ATP-binding cassette sub-family B member 6 (Homo sapiens), Q9NP58. K562-ABCB6 porphyrin accumulation, 1 h; stronger effect = lower value. fluorescence ratio to DMSO, % at 10 µM. hit rate 0.19% among 360,000. AID 602162, 2011;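 active = fluorescence ratio to DMSO below 75%, the collection mean minus 3 SD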;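 note: signal is porphyrin accumulated inside mitochondria; 100% equals median channel fluorescence of DMSO control wells; lower ratio means ABCB6 inhibition with less porphyrin fluorescence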
Granule exo inh: LAMP-1 surface exposure blockers, TALL-104 cells – cell-based, flow cytometry, MLPCN library, primary screen; TALL-104 LAMP-1 surface exposure; cells stimulated with thapsigargin and PMA; hit rate 0.66% among 360,000; AID 651702, 2012; inhibition, % at 10 µM;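 active = inhibition above about 55%, limit read from the data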
NR1D1 modulator: modulators of Rev-erb alpha DNA binding, primary screen, biochemical, FITC-DNA, fluorescence polarization, uHTS | Nuclear receptor subfamily 1 group D member 1 (Homo sapiens), P20393 | Rev-erbα–FITC-DNA binding, 90 min | activity, % at 10 µM | hit rate 0.79% among 370,000;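 active = activity above about 14%, limit read from the data; passing the limit was not always enough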;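 note: 0% = DMSO wells with 35 nM protein and 100% = DMSO wells with 750 nM protein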
PG9 Ab binder: binders of HIV-1 gp120 antibody PG9, primary screen, biochemical, TR-FRET | TR-FRET gp120-PG9 antibody binding | hit rate 0.43% among 360,000 | HIV-1 gp120 / PG9 antibody interaction | inhibition, % at 6.7 µM | AID 624416, 2012; in the data active = inhibition above about 8.5%
ABCB6 inh CP1: ABCB6 transporter inhibitors, confirmation, K562-ABCB6 cells, flow cytometry, cherry pick 1; shares compounds with ABCB6 inh 2; K562-ABCB6 porphyrin accumulation, 1 h; stronger effect = lower value; ratio response (% of DMSO), % at 10 µM; 700 tested, under 10 active; AID 602430, 2012;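 active = repeat-averaged ratio response below 75% of DMSO, the collection mean minus 3 SD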;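 note: median porphyrin fluorescence at 575 nm with 488 nm excitation from mitochondria; lower ratio means less porphyrin signal so ABCB6 inhibition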
An asterisk follows results filed as active. Shown are actives, neighbours in structure and some others; about 2% of the full set was active somewhere.

`COC(=O)[C@@]12CCCCC3=C1N(CCC3)C(=O)[C@H]2CC(=O)NCc1ccccc1` gave NR1D1 modulator 4.
`Cc1cc(C)cc(OCc2ccc(C(=O)N3N=C(C(F)F)CC3(O)C(F)F)o2)c1` (stereo not drawn) gave VLA-4 inh 16, ABCB6 inh 2 97, Granule exo inh -1, NR1D1 modulator 5, PG9 Ab binder 2 and ABCB6 inh CP1 101.
For O=C(c1ccc(COc2ccc(Br)cc2)o1)N1N=C(C(F)F)CC1(O)C(F)F (stereo not drawn) the results were VLA-4 inh 7, ABCB6 inh 2 94, Granule exo inh -3, NR1D1 modulator 0, PG9 Ab binder -1 and ABCB6 inh CP1 100.
For O=C(c1ccc(COc2ccc3ccccc3c2)o1)N1N=C(C(F)F)CC1(O)C(F)F (stereo not drawn) the results were VLA-4 inh -3, ABCB6 inh 2 103, Granule exo inh 1, NR1D1 modulator 0 and ABCB6 inh CP1 101.
`O=C(NC1CCN(Cc2ccccc2)CC1)c1ccc(S(=O)(=O)NCc2ccco2)cc1` gave VLA-4 inh 0, ABCB6 inh 2 97, Granule exo inh -2, NR1D1 modulator -1 and PG9 Ab binder 0.
`Cc1cc2ccccc2nc1SCC(=O)NC1CCCCC1` gave VLA-4 inh -4, ABCB6 inh 2 101, Granule exo inh -2, NR1D1 modulator 4 and PG9 Ab binder 6.
For CCOC(=O)c1ccc(NC(=O)CSc2nnc(CNC(=O)c3ccco3)o2)cc1 the results were VLA-4 inh -7, ABCB6 inh 2 14*, Granule exo inh 0, NR1D1 modulator -3, PG9 Ab binder 0 and ABCB6 inh CP1 98.
`COc1cc(NC(=O)c2sc3ncn(CC(=O)N4CCCCC4C)c(=O)c3c2C)cc(OC)c1OC` (stereo not drawn) gave ABCB6 inh 2 97, Granule exo inh -4, NR1D1 modulator 0, PG9 Ab binder 0 and ABCB6 inh CP1 101.
`COc1ccc(CC(N)c2csc(NC(=O)c3ccccc3)n2)cc1` (stereo not drawn) gave ABCB6 inh 2 71*, Granule exo inh -2, NR1D1 modulator 7, PG9 Ab binder -1 and ABCB6 inh CP1 103.
Screening O=C(Nc1ccc2c(c1)OCO2)C1Cc2c(-c3ccc(Cl)cc3)ccnc2O1 (stereo not drawn) returned ABCB6 inh 2 97, Granule exo inh -3, NR1D1 modulator 3, PG9 Ab binder -2 and ABCB6 inh CP1 97.
`O=C1CCCc2ccccc2N1Cc1cccc(F)c1` gave VLA-4 inh -9, ABCB6 inh 2 97, Granule exo inh -2, NR1D1 modulator -3 and PG9 Ab binder -2.
`COc1ccc(NC(=O)C2Cc3c(-c4cccc(C(N)=O)c4)ccnc3O2)cc1OC` (stereo not drawn) gave ABCB6 inh 2 96, Granule exo inh -8, NR1D1 modulator 2, PG9 Ab binder 0 and ABCB6 inh CP1 98.
`CCOc1ccc2nc(NC(=O)C3=NN(c4ccccc4)C(=O)CC3)sc2c1` gave VLA-4 inh -13, ABCB6 inh 2 74*, Granule exo inh -2, NR1D1 modulator -5, PG9 Ab binder 3 and ABCB6 inh CP1 100.
For Clc1cc(Cl)cc(CNC2CCC23CCC(c2ccccc2)CC3)c1 (stereo not drawn) the results were NR1D1 modulator 0.
